Source: PubChem BioAssay
Chlamy TAG: algal TAG accumulation induction. Chlamydomonas reinhardtii TAG, Nile Red fluorescence, 72 h. calls only at 10 µM (by protocol). 44,000 compounds, 0.84% hits. AID 1159537; call rule not given here;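 further: hits raise Nile Red signal meaning more stored TAG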
Calls only; – = inactive; + = active, no number. This is one part of a sample in which hits are shown more often than they occur.

SMILES | Chlamy TAG
O=[N+]([O-])c1ccccc1S(=O)(=O)N1CCN(c2ccc(F)cc2)CC1 | –
CN(C)Cc1cc(Cl)ccc1O | –
COc1ccc(-n2nnnc2C(=Cc2ccccc2)c2nnnn2-c2ccc(OC)cc2)cc1 | –
O=C(Nc1cccc(-c2nc3ccccc3[nH]2)c1)c1ccccc1[N+](=O)[O-] | –
Cc1ccc2nc(SCc3ccccc3)c(C=O)c(=O)n2c1 | +
O=C(c1ccc(F)cc1)N1CCN(CC2CC3C=CC2C3)CC1 (stereo unspecified) | –
COc1ccccc1N1CCN(C2CCC(C)CC2)CC1 (stereo unspecified) | –
CC(C(=O)NCc1ccc(Cl)cc1)N(c1ccccc1)S(C)(=O)=O (stereo unspecified) | +
O=C(O)C1CC=CCC1C(=O)N1CCN(c2cccc(Cl)c2)CC1 (stereo unspecified) | –
CCS(=O)(=O)N1CCN(CC2CC3C=CC2C3)CC1 (stereo unspecified) | –
O=C(Nc1ccc([N+](=O)[O-])cc1)c1cccc(Cl)c1Cl | +
O=[N+]([O-])c1ccc(CN2CCOCC2)cc1 | –
O=C(CN1C(=O)C2C3C=CC(C3)C2C1=O)Nc1ccc(I)cc1 (stereo unspecified) | –
O=C(Nc1ccc2c(c1)OCO2)c1c(F)c(F)c(F)c(F)c1F | +
CN(C)C(=O)CSc1nnc(-c2ccc(Cl)cc2Cl)n1N | –
COc1ccc(NC2=C(N(C)C)C(=O)c3ccccc3C2=O)cc1 | –
Cc1cccc(OCCCCN2CCCCC2)c1 | –
CC(=O)Nc1ccc(S(=O)(=O)Nc2ccc(S(=O)(=O)Nc3cc(C)on3)cc2)cc1 | –
Cc1cccc(N2C(=O)CC(N3CCN(Cc4ccccc4)CC3)C2=O)c1 (stereo unspecified) | –
O=C(O)C1CC=CCC1C(=O)Nc1ccc(F)cc1F (stereo unspecified) | +
O=C(Nc1nc2c(s1)CCCC2)c1cccc(Cl)c1 | –
O=C(NCc1cccnc1)c1cccc(F)c1 | –
C=CCNC(=O)C(C)N(c1ccc(OCC)cc1)S(C)(=O)=O (stereo unspecified) | +
Cc1ccc(OCC(O)CN2CCN(c3ccccc3)CC2)c(C)c1 (stereo unspecified) | –
Cc1ccc(OCC(=O)Nc2ccc(C(=O)Nc3nccs3)cc2)cc1C | –
SMILES | Chlamy TAG
CC(=O)c1c(C)nc(-c2ccc([N+](=O)[O-])cc2)nc1N | –
O=[N+]([O-])c1ccc(N2CCN(Cc3ccsc3)CC2)cc1 | –
Cc1cc(Br)ccc1OCCCCN1CCN(C)CC1 | +
COc1ccccc1N1CCN(C2CCN(Cc3ccc4c(c3)OCO4)CC2)CC1 | –
Cc1cc(OCC(O)CN2CCN(c3ccccc3)CC2)ccc1C(C)C (stereo unspecified) | –
CC1CCCN(C2CCN(Cc3ccccc3)CC2)C1 (stereo unspecified) | –
Cc1ccc(C(=O)N2CCC(C(=O)O)CC2)cc1 | –
O=C1CC(NCc2ccccc2)C(=O)N1c1ccc(Br)cc1 (stereo unspecified) | –
CNCC(=O)NCC12CC3CC(CC(C3)C1)C2 | –
CC(CNC(=O)c1ccc(F)cc1)CN(C)C (stereo unspecified) | –
O=C(O)CNC(=O)NC12CC3CC(CC(C3)C1)C2 | –
Cc1ccc(C)c(N2CCN(CC3CC4C=CC3C4)CC2)c1 (stereo unspecified) | +
CN(c1ccc(C(=O)NC2CCCCCC2)cc1)S(=O)(=O)c1ccccc1 | +
Cc1cccc(-c2noc(COc3ccc(Br)cc3)n2)c1 | +
O=[N+]([O-])c1ccccc1CN1CCN(CC2CC=CCC2)CC1 (stereo unspecified) | –
Cc1c(NC(=O)c2ccccc2-c2ccccc2C(=O)O)c(=O)n(-c2ccccc2)n1C | –
Cc1ccc(NC(=O)C(=O)NCCc2ccc(Cl)cc2)cc1C | –
OC(COc1ccc2c(c1)OCO2)CN1CCN(c2ccccn2)CC1 (stereo unspecified) | –
CCN(C/C=C/c1ccccc1OC)Cc1ccccc1 | –
Cc1ccc(S(=O)(=O)c2ccc(-c3ccc([N+](=O)[O-])cc3)cc2)cc1 | +
Cc1cc(NCc2ccccc2)nc(N2CCOCC2)n1 | +
CCCSc1ncnc2sc(C)c(C)c12 | –
O=S(=O)(c1ccc(F)cc1)N1CCN(c2ccccc2)CC1 | –
O=C(CCN1CCOCC1)NC12CC3CC(CC(C3)C1)C2 | –
CC1CN(CC(O)COc2ccc(Cl)cc2Cl)CC(C)O1 (stereo unspecified) | –
SMILES | Chlamy TAG
Nc1cc(=O)[nH]c(SCC(=O)c2ccccc2)n1 | –
Cc1c(NC(=O)CCC2CCCCC2)cccc1C(=O)O | –
Cc1c(C(=O)Nc2ccc(F)c(Cl)c2)cccc1[N+](=O)[O-] | –
Cc1ccc(NS(=O)(=O)c2ccc([N+](=O)[O-])cc2)cc1 | –
C=CCNCC(=O)NC12CC3CC(CC(C3)C1)C2 | +
O=C(O)c1ccc(S(=O)(=O)Nc2ccccn2)o1 | –
N#CC1=C(N)OC2=C(C(=O)CCC2)C1c1ccc(Oc2ccc([N+](=O)[O-])cc2Cl)cc1 (stereo unspecified) | –
Cc1ccc(OCCCCN2CCCC2)c([N+](=O)[O-])c1 | –
CC(NC(=O)c1ccccc1Br)C1CC2CCC1C2 (stereo unspecified) | –
CN(C)S(=O)(=O)c1ccc(C(=O)NC2CCCCCCC2)cc1 | –
NNC(=O)C(=O)Nc1nc(-c2ccc(Cl)cc2)cs1 | –
C(#CC12CC3CC(CC(C3)C1)C2)CN1CCOCC1 | +
Clc1ccc(CN2CCC(N3CCCCCC3)CC2)cc1 | –
O=[N+]([O-])c1ccc(CN2CCN(c3ncccn3)CC2)cc1 | –
Cc1cccc(NC(=O)CN2C(=O)C(=O)c3ccccc32)c1 | –
C/C(=C\c1ccccc1)CN1CCN(C)CC1 | +
Cc1ccc(C(C)C)cc1OCCCN1CCNCC1 | –
COc1ccccc1NC(=O)Nc1ccccc1 | –
Cc1ccc(NC(=O)CSc2nnc(-c3ccc(Cl)cc3Cl)n2N)c(C)c1 | +
CC1CCC(N2CCN(Cc3ccccc3)CC2)CC1 (stereo unspecified) | +
COc1ccc(-c2noc(COc3ccc(Br)cc3C)n2)cc1OC | –
CC1(C)Cc2ccccc2/C(=C(/C#N)c2ccccc2)N1 | –
C1=CC2CC1CC2CN1CCN(Cc2ccccc2)CC1 (stereo unspecified) | +
CS(=O)(=O)N(Cc1ccccc1)c1ccc(C(=O)NCc2ccccn2)cc1 | –
CC(C)CNC1=CC(=O)CC(c2ccco2)C1 (stereo unspecified) | –
SMILES | Chlamy TAG
CC(CC(=O)Nc1ccc(S(=O)(=O)Nc2nccs2)cc1)c1ccccc1 (stereo unspecified) | –
Cc1ccc(OCCCN2CCOCC2)c(C)c1 | +
O=C(CN1CCCCC1)NC12CC3CC(CC(C3)C1)C2 | +
C=CCn1c(SCC)nnc1-c1ccc([N+](=O)[O-])cc1 | –
O=C(CCC(=O)N1CCN(c2ccccc2F)CC1)N1CCN(c2ccccc2F)CC1 | –
CCOC(=O)N1CCN(CC(O)COc2ccc(C(C)(C)C)cc2)CC1 (stereo unspecified) | –
O=C(NCCSCc1ccccc1)c1ccccc1Cl | –
Clc1ccc(OCc2nc3ccccc3[nH]2)c(Cl)c1 | –
CCCN(CCO)Cc1ccccc1Cl | –
C=CCc1ccccc1OCC(O)CN1CCC(C)CC1 (stereo unspecified) | –
CCN(CC)C(=O)c1ccc(-c2nnc(Nc3cccc(O)c3)c3ccccc23)cc1 | –
Cc1ccc(C(=O)NC(C)C2CC3CCC2C3)s1 (stereo unspecified) | +
N#Cc1c(-n2ncnc2-c2ccc(F)cc2)sc2c1CCCC2 | –
Cc1cccc(N2CCN(Cc3nc[nH]c3C)CC2)c1C | –
Cc1cc(=O)[nH]c(SCC(C)C)n1 | –
Cc1nc(N2CCOCC2)nc(OC(C)C)c1[N+](=O)[O-] | –
